Screening data from PubChem.
The list is not random: actives were taken first. Their share in the collection is about 4.9%.
USP10 inh = inhibitors of human USP10 deubiquitinase | Ubiquitin carboxyl-terminal hydrolase 10 (Homo sapiens), Q14694 | 47,000 tested, 1.1% active | purified USP10, Ub-rhodamine fluorescence, 60 min | inhibition, % at 20 µM
USP7 inh = inhibitors of human USP7 deubiquitinase. purified USP7, Ub-rhodamine cleavage fluorescence. inhibition, % at 20 µM. 47,000 tested, 0.3% active. AID 1645854, 2021
OTUD3 inh = inhibitors of human OTUD3 deubiquitinase | OTU domain-containing protein 3 (Homo sapiens), Q5T2D3 | purified OTUD3, Ub-rhodamine fluorescence, 2 h | inhibition, % at 25 µM | 47,000 tested, 0.7% active | AID 1645858, 2021
Target sequence (Q5T2D3 whole entry, looked up, the tested form may be a part): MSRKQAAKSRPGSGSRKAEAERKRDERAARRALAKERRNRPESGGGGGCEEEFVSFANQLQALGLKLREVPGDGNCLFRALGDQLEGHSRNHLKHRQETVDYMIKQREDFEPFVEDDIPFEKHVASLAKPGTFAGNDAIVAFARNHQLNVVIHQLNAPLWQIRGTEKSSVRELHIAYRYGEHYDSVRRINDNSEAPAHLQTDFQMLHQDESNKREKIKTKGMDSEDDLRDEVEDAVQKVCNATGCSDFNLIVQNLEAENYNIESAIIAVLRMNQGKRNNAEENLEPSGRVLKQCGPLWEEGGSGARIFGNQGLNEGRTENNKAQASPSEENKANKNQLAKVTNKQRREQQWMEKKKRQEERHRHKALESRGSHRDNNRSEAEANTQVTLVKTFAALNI
UCHL1 block = inhibitors of human UCHL1 deubiquitinase; purified UCHL1, Ub-rhodamine cleavage fluorescence; inhibition, % at 20 µM; 47,000 tested, 0.2% active
USP8 inh = inhibitors of human USP8 deubiquitinase; 47,000 tested, 4.2% active; inhibition, % at 20 µM; purified USP8, Ub-rhodamine cleavage fluorescence, 30 min; Ubiquitin carboxyl-terminal hydrolase 8 (Homo sapiens), P40818
* = called active by the depositor. No stated cut-off is given here; in the data, active means inhibition above about 30%; inactive means the rest.

SMILES	USP10 inh	USP7 inh	OTUD3 inh	UCHL1 block	USP8 inh
O=[N+]([O-])c1ccc(N2CCN(CC(O)c3ccc4c(c3)CCN4)CC2)cc1 (stereo not drawn)	1.1	-8.2	-5.8	-0.8	-99.8
CC(=O)N1CCc2cc(S(=O)(=O)NC(C(=O)Nc3nc4ccc(C)cc4s3)C(C)C)ccc21 (stereo not drawn)	16.2	6.6	11.7	1.9	30.5*
O=c1ccc(S(=O)(=O)N2CCCCCC2)cn1Cc1cccc(F)c1	-0.1	-10.8	10.5	-0.1	8.1
Cc1ccc(CNC(=O)c2c(O)c3ccccc3[nH]c2=O)cc1	12.0	10.5	11.8	0.6	39.7*
CC(C(=O)NCc1ccc2c(c1)OCO2)N1CCN(c2ccc(O)cc2)CC1 (stereo not drawn)	7.7	14.4	15.3	11.4	59.6*
CC(C)(C)c1nn(-c2ccccc2)c2[nH]c(=O)c(CNC3CC3)cc12	5.6	3.3	-5.1	-0.5	82.2*
O=C(Cc1cc(-c2ccc(F)cc2)on1)Nc1ccccc1C(F)(F)F	-8.7	-3.6	-8.4	-8.0	10.9
CCCCSc1nc(NCCCO)c2c3c(sc2n1)COC(C)(C)C3	-4.3	-6.8	-31.1	7.3	-20.9
CC1(c2cccc(Br)c2)NC(=O)N(CC(=O)Nc2cc([N+](=O)[O-])ccc2F)C1=O (stereo not drawn)	5.3	-117.5	1.3	1.0	-90.2
O=C(CN(c1cc(C(F)(F)F)ccc1Cl)S(=O)(=O)c1ccccc1)NCc1ccco1	2.5	-2.2	11.9	7.1	32.0*
CN1[C@@H](CCC(=O)N2CCN(c3ccccn3)CC2)CNC(=O)[C@@H]2[C@H]1CCN2CC(C)(C)C	-0.8	-2.2	-1.8	-2.1	-4.2
O=C(c1cc2cc(Cl)ccc2o1)N1CCC1	-0.7	-12.3	0.7	0.3	-4.1
Cc1cc(C(F)(F)F)n(-c2ccc(NC(=O)Nc3cccc(C(F)(F)F)c3)cc2)n1	30.2*	4.9	31.4*	5.7	15.4
O=C(c1cccc(N2C(=O)CCS2(=O)=O)c1)N1CCN(Cc2ccccc2)CC1	-3.3	0.4	-0.7	-2.2	-1.2
O=C(Nc1ccc(OC(F)(F)F)cc1)NC1Cc2ccccc2C1	5.5	2.0	12.6	0.1	42.4*
O=C(NCCc1nc2ccccc2n1Cc1ccccc1F)c1ccc(Cl)cc1	30.4*	-1.9	2.2	0.1	17.2
Cc1cc2c(=O)oc(-c3ccccc3Br)nc2s1	18.2	7.8	9.4	6.5	43.5*
CN1[C@@H](CCC(=O)N2CCN(c3ccccn3)CC2)CNC(=O)[C@@H]2[C@H]1CCN2Cc1ccc(CO)o1	-1.5	0.1	-8.4	-1.8	-11.3
Cc1nc2ccc(S(=O)(=O)CCC(=O)Nc3ccc(C)c(F)c3)cc2s1	0.9	1.4	12.5	1.1	-25.9
c1coc(-c2nc3ccccc3n2CCC2CCCCC2)c1	-3.0	-27.0	1.8	-4.2	68.3*
CC(=O)N1CCc2ccccc2C1C(=O)NCc1ccc2c(c1)OCO2 (stereo not drawn)	-9.1	-40.7	-6.6	-4.7	-13.8
COc1ccccc1-c1ccc(CN2[C@@H](c3ccccc3)C[C@@H]3NC(=O)CCC[C@H]32)cc1	-8.9	-155.9	-254.7	-144.1	-94.6
Cc1cccc(C(=O)N2CCc3cc(-c4nc(NC(=O)CNc5ccccc5)sc4C)ccc32)c1	18.6	-20.6	8.7	8.4	56.6*
c1ccc(COc2ccc3[nH]c4c(c3c2)CCCCCC4)cc1	0.1	6.7	-1.1	4.0	-2.8
Cc1sc2ncnc(NS(=O)(=O)c3ccc(Cl)cc3)c2c1C	-5.2	-53.9	2.1	-4.6	11.0
SMILES	USP10 inh	USP7 inh	OTUD3 inh	UCHL1 block	USP8 inh
Nc1ccc(F)c(NS(=O)(=O)c2ccccc2)c1	-1.8	11.7	55.4*	30.8*	72.2*
Cc1cccc(/C=C/c2nc3ccc([N+](=O)[O-])cc3s2)c1	4.3	8.4	-10.7	7.0	87.4*
COc1ccccc1CNc1nnc(-c2nc(C3CC3)no2)c2ccccc12	6.6	1.2	5.0	7.6	13.6
O=C1CCCC[C@]2(CN(C(=O)c3cnn4cccnc34)C[C@H]2c2ccccc2F)N1	-1.6	3.5	9.2	1.0	16.6
CC(OC(=O)c1ccc2c(c1)OCO2)C(=O)Nc1cc(S(=O)(=O)N2CCCCC2)ccc1Cl (stereo not drawn)	-1.6	5.7	0.2	-0.2	-0.2
Cc1ccccc1CN1C[C@@H]2c3nc(NCC4CC4)ncc3CS(=O)(=O)[C@@H]2C1	-8.0	-20.3	-29.1	-0.3	34.8*
CC(=O)Nc1cccc(NC(=O)COc2cccc3ccc(N4CCCC4)nc23)c1	4.8	3.1	-2.9	6.2	6.1
Cc1cccnc1NC(=O)c1noc2c1CCc1sccc1-2	2.4	4.4	3.8	-0.6	3.5
CN1CCCc2cc(C(CNC(=O)Cc3cccs3)N3CCCC3)ccc21 (stereo not drawn)	-5.5	-16.2	-146.6	-15.3	-42.5
O=C(c1ccncc1)N1CC2(CCN(Cc3ccccc3Cl)CC2)C1	3.1	2.6	9.8	-2.2	-89.4
Cc1cc(C)cc(NC(=O)CC(C)(C)CC2=NS(=O)(=O)c3ccccc3N2)c1	6.4	10.6	8.3	6.3	10.4
Cc1cc(C)n(CC2CCCCN2C(=O)CCc2nccs2)n1 (stereo not drawn)	0.1	-23.9	0.4	-1.2	-3.0
CCCCCCCCCCCC(O)CC(=O)N[C@@H](CC(C)C)C(=O)N[C@H](CCC(=O)O)C(=O)N[C@H]1C(=O)N[C@H]([C@@H](C)CC)C(=O)NC(CC(C)C)C(=O)N[C@H](CO)C(=O)N[C@@H](CC(C)C)C(=O)N[C@@H](CC(C)C)C(=O)N[C@H](CO)C(=O)N[C@@H](C(C)C)C(=O)O[C@@H]1C (stereo partly drawn)	35.2*	38.7*	44.3*	28.6	34.9*
Cc1cccc(NC(=O)Cn2cc(C(=O)N3CCOCC3)c(=O)c3ccc(C)nc32)c1	-8.8	-7.6	-2.4	-8.8	34.5*
Cc1ccc(CNC(=O)c2ccc3nn(CC(=O)Nc4ccccc4F)c(=O)n3c2)cc1	23.4	10.4	-10.1	0.0	67.3*
Cc1ccc(S(=O)(=O)NCCn2c(N)c(C#N)c3nc4ccccc4nc32)cc1	-10.0	-59.9	15.3	-18.6	64.9*
O=C1CC(c2cc(F)ccc2F)c2cc3c(cc2N1)OCCO3 (stereo not drawn)	1.6	-10.0	6.2	2.4	6.0
Cc1cnc(NC(=O)c2cc3cc(Cl)ccc3o2)s1	7.0	6.7	7.1	0.9	46.1*
COc1cccc(NC(=O)Cn2cc(C(=O)c3ccc(C)cc3)c(=O)c3cc(Cl)ccc32)c1	42.8*	34.9*	0.1	12.6	72.6*
CCC1Cc2c(nc(N)c3c(N)nc(N4CCCCC4)c(C#N)c23)O1 (stereo not drawn)	-10.2	-14.0	-44.6	-3.3	76.7*
Cc1cc(C)n(CC(=O)N2N=CCC2(O)C(F)(F)F)n1 (stereo not drawn)	-0.3	1.5	9.3	1.3	37.0*
CC[C@H](C)[C@H](NC(=O)[C@H]([C@@H](C)CC)N(C)C(C)=O)C(=O)N[C@H](C(=O)N[C@@H](CC(C)C)C(=O)C1(C)CO1)[C@@H](C)O (stereo partly drawn)	9.4	-145.3	31.1*	25.3	57.0*
COc1cccc(CNc2nc3c(S(=O)(=O)c4ccc(F)cc4)nnn3c3ccccc23)c1	0.6	5.5	0.0	-3.2	9.1
COc1ccc(OC)c(NC(=O)c2cnc(NCc3ccccc3F)nc2C)c1	-1.7	-14.7	-12.1	1.1	32.8*
Cc1nnn(C23CC4CC(CC(C(=O)Nc5ccc6c(c5)OCO6)(C4)C2)C3)n1	4.4	5.4	0.7	1.1	57.7*
